Assay outcomes from PubChem.
Sampled rows, rich in hits. Any-hit rate of the full collection: about 3.6%.
Autofluor counter = flagged as autofluorescent in microsphere protease counterscreen | compound autofluorescence counterscreen, microsphere flow cytometry; active compounds read high | fluorescence intensity (concentration not given with the values) | 3.1% of 360,000 active; in the data active means fluorescence intensity above about 16000; inconclusive means no clear call, values can overlap the other calls
3CLpro inhibitor = SARS-CoV 3CLpro protease inhibition; P0C6X7; recombinant SARS-CoV 3CLpro, quenched FRET peptide cleavage; inhibition, % at 6 µM; 0.14% of 290,000 active; AID 1706; in the data active means inhibition above about 12%
Anthrax LF prot = blocks Bacillus anthracis lethal factor protease; 0.12% of 360,000 active; inhibition, % at 10 µM; multiplex microsphere protease cleavage assay, LF; P15917; further: plate controls were buffer without enzyme for full effect and enzyme alone for no effect
Target sequence (P15917 whole entry, looked up): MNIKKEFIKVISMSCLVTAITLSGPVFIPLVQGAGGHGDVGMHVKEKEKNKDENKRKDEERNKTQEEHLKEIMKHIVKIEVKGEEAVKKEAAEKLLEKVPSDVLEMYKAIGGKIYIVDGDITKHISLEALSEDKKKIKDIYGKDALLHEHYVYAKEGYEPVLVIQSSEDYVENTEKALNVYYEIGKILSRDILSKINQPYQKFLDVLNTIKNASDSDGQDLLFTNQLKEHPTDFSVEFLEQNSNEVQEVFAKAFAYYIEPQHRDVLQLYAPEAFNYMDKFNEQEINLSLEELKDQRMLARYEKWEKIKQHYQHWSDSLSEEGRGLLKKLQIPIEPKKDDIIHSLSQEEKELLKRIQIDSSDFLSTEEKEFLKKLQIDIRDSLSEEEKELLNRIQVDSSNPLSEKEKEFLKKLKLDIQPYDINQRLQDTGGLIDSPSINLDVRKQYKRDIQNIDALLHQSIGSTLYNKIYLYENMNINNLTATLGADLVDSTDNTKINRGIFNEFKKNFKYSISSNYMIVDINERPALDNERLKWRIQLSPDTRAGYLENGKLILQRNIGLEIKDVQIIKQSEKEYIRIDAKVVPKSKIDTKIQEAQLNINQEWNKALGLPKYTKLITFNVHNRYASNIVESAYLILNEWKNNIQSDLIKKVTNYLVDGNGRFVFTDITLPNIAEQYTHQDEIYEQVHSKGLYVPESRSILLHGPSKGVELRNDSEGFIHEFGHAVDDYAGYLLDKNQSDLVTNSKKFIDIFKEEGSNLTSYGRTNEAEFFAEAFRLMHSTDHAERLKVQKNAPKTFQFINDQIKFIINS
BoNT-F LC inh = BoNT F light chain protease inhibition. Multiplex microsphere protease cleavage assay, flow cytometry. inhibition, % at 10 µM. 0.22% of 360,000 active; in the data active means inhibition above about 35%, passing the limit was not always enough; inconclusive means no clear call, values can overlap the other calls; further: plate controls were buffer without enzyme for full effect and enzyme alone for no effect
BJeLR viability = BJeLR cell viability loss. BJeLR (HRASV12) viability, CellTiter-Glo ATP luminescence, 48 h. inhibition, % (concentration not given with the values). 0.17% of 300,000 active. AID 1554; in the data active means inhibition above about 50%; inconclusive means no clear call, values can overlap the other calls
BoNT A protease = inhibitors of Botulinum neurotoxin A light chain protease. multiplex microsphere protease substrate cleavage, flow cytometry. inhibition, % at 10 µM. 0.17% of 360,000 active; further: plate controls were buffer without enzyme for full effect and enzyme alone for no effect
Active calls of the source: *; u = inconclusive; x = not tested or not shown. Unless noted, no stated cut-off is given here; in the data, active means inhibition above about 30%; inconclusive means no clear call, values can overlap the other calls; inactive means below that.

SMILES	Autofluor counter	3CLpro inhibitor	Anthrax LF prot	BoNT-F LC inh	BJeLR viability	BoNT A protease
CN1OC[C@@H]2CN(C(=S)NCCc3ccccc3)[C@H](c3ccc(N4CCCCC4)cc3)C[C@@H]21	8876	x	-2.7	5.1	x	-1.2
Cn1c(SCc2ccc(C#N)cc2)nnc1-c1cccc(Cl)c1	16948*	-1.5	-2.9	-1.5	7.6	-1.2
CC(C)(C)C(=O)Nc1ccccc1C(=O)Nc1cc(Cl)ccc1Cl	23417*	-2.5	-1.3	-1.4	-11.9	-1.0
CN(C)c1nc2n(c(=O)n1)CCS2	3435	-0.2	-3.2	-6.2	-11.6	0.0
COc1cc(/C=C/C(=O)c2ccc([N+](=O)[O-])o2)ccc1O	2940	x	-6.7	5.3	92.4*	0.6
CCOc1ccc(Nc2nc3c(c(=O)[nH]2)CCC3)cc1	16524*	0.1	0.0	4.5	x	0.4
Cc1csc(N/N=C/c2ccc(O)c([N+](=O)[O-])c2)n1	22477*	1.1	-5.1	-4.6	4.0	-0.2
N#C/C(=C\c1ccccc1)C(=O)Nc1ccccn1	3958	-5.4	-17.1	39.8*	12.6	-2.0
CC(=O)Nc1ccc(NC(=O)CSc2nc(=O)n3cccc(C)c3n2)cc1	u	x	u	14.4	0.0	2.8
CC(=O)Nc1nonc1-c1ccccc1	20934*	-2.2	0.1	-2.7	-1.2	u
CCN1CCN(c2ccc(NC(=O)c3cccc4ncccc34)cc2)CC1	22120*	5.8	-11.8	-10.3	-16.9	u
O=C1C2C3c4ccccc4C(c4ccccc43)C2C(=O)N1/N=C/c1cccc(O)c1 (stereo not given)	17348*	-1.3	-2.8	-3.7	3.6	-1.8
O=[N+]([O-])c1ccc(/C=N/n2c(C3CCCCC3)n[nH]c2=S)cc1	22651*	-3.8	-0.2	-1.7	8.6	u
Cc1ccccc1NC(=O)c1csc2c1CCCC2	20804*	3.6	-4.1	-3.9	-2.4	-3.1
O=C(NC1(C(F)(F)F)NC(=O)N(c2ccccc2F)C1=O)c1ccncc1 (stereo not given)	2295	0.7	0.4	-5.5	3.0	0.4
Cc1cccc(C(=O)NN2S(=O)(=O)c3ccccc3S2(=O)=O)c1	4387	3.6	-5.8	0.1	6.5	-0.4
O=C(CCN1C(=O)/C(=C\C=C\c2ccccc2)SC1=S)Nc1ccc(C(=O)O)cc1	4578	-0.2	9.1	24.5	-4.0	17.8
Cc1cc(C(C)(C)C)cc(C)c1COC(=O)C1CCC(=O)N1 (stereo not given)	4460	0.0	0.7	-0.9	-6.2	-0.9
COCCNC(=O)c1ccc(Cn2c(=S)[nH]c3cc4c(cc3c2=O)OCO4)cc1	22929*	3.2	0.8	-0.7	6.4	0.9
Cc1nc(Cl)c(C#N)cc1-c1ccccc1	19692*	-3.2	1.9	-2.0	-3.5	0.2
N#Cc1ccc(CN2CCN(C(=O)c3cn(Cc4ccccc4)nc3-c3cccnc3)CC2)cc1	6189	x	-2.2	-1.6	x	0.6
Cc1nc2ncnn2c(C)c1CCC(=O)N1CCOCC1	22539*	0.4	-4.7	5.2	-5.8	1.5
O=C(Cn1c(-c2ccccc2)noc1=O)Nc1ccc(S(=O)(=O)N2CCOCC2)cc1	10369	-5.9	-4.9	-5.8	-1.0	0.2
Cc1cc(Cl)ccc1OCCCC(=O)N1CCN(S(=O)(=O)c2ccccc2)CC1	4998	x	0.2	-5.7	6.8	-1.4
COCCNC(=O)c1ccc2c(c1)NC(=O)CS2	19046*	0.7	-7.5	0.4	-3.1	2.3
SMILES	Autofluor counter	3CLpro inhibitor	Anthrax LF prot	BoNT-F LC inh	BJeLR viability	BoNT A protease
CN(C)CCOC(=O)c1ccc2[nH]c3c(c2c1)CSCC3	5056	-1.4	-9.3	-26.6	-4.3	2.4
CCN(CC)c1ccc(C2C(C(=O)OC)=C(C)NC(C)=C2C(=O)OC)cc1	22496*	0.4	-2.9	1.8	-2.5	1.1
COc1ccc(C)cc1NC(=O)c1cc2ccccc2o1	23609*	3.6	-5.8	-4.0	-0.1	u
C=CCn1c(SCC(=O)NC2CCCC2)nnc1-c1cccnc1	5909	0.8	2.6	2.5	0.7	1.6
Clc1ccc2c(c1)[C@H]1OCC[C@H]1[C@@H](c1ccco1)N2	5189	-1.1	-2.8	-6.5	3.2	0.2
COc1ccc(/C=C/c2c(-c3ccc(OC)cc3)oc3ccc(-c4ccc(OC)cc4)cc23)cc1	3899	-5.3	-6.8	-2.3	0.9	-0.6
O=S(=O)(NC1c2cccc3cccc(c23)C1N1CCNCC1)c1ccccc1 (stereo not given)	7200	-1.6	0.8	-19.2	2.5	-1.2
COC(=O)CC1(c2ccccc2)C(=O)c2ccccc2C1=O	16568*	-0.6	-0.5	-1.5	-3.0	u
COc1cccc(OC)c1-c1nn2c(-c3ccccc3Cl)nnc2s1	21844*	0.9	0.2	1.7	1.2	0.3
CCOC(=O)c1cc(NC(=O)C2C3C=CC(O3)C2C(=O)O)cc(C(=O)OCC)c1 (stereo not given)	3494	-2.1	-10.1	-13.4	-0.5	-3.4
Cc1cccc(N(CC(O)CN2CCCC2)S(=O)(=O)c2ccccc2)c1 (stereo not given)	6464	-4.2	-0.2	-2.9	1.1	0.6
COc1cc(-c2cn[nH]c2N)cc(OC)c1OC	21444*	5.5	0.6	-4.7	0.0	u
O=C(O)c1ccc2[nH]c3c(c2c1)CSCC3	20934*	2.8	0.9	6.6	-8.2	3.7
Cc1[nH]n(-c2ccccc2)c(=O)c1S(=O)(=O)c1ccccc1	16181*	-3.1	-1.9	-0.8	0.5	0.1
COC(=O)C1CC(=O)N(c2ccc(C)cc2)C1 (stereo not given)	2606	4.9	-1.8	1.2	0.3	-0.2
O=C(NCc1ccco1)c1nc2c(nnn2Cc2ccccc2Cl)c(=O)[nH]1	9232	-1.1	4.6	-11.8	-2.8	1.4
Cc1nn(C)c(C)c1/C=C/C(=O)c1cccs1	3687	-2.1	0.8	-7.0	10.4	0.2
O=C(OCC(=O)N1CCN(c2ccccc2)CC1)c1cccc(Cl)c1	23047*	8.4	-5.0	-3.6	-5.8	u
C=CCn1c(O)c(C(CC)=NC2CC2)c(=O)[nH]c1=O	16830*	0.9	0.3	-0.4	-6.6	-1.2
CCOC(=O)/C(=C\c1ccccc1)C(=O)c1cc(C(C)=O)c(Nc2ccccc2)s1	10303	-3.1	0.3	-7.4	6.0	2.2
CC1(C)CC(=NOC(=O)c2ccccc2)CC(C)(C)N1	19903*	-10.4	1.3	2.7	0.1	2.0
Cc1cccc(Cn2c(Sc3nc(C)cs3)nc3c2c(=O)[nH]c(=O)n3C)c1	19241*	2.4	-2.8	3.6	-6.4	u
CCOC(=O)/C(=C\c1cccnc1)C(=O)c1cc(C(C)=O)c(Nc2ccccc2)s1	3409	5.8	1.4	8.1	52.5*	-0.3
CCCn1c(SCc2nc(-c3cccs3)no2)nnc1-c1ccncc1	21415*	4.9	0.0	-4.9	15.0	-3.0
Nc1nnc(CCN2C(=O)CSC2=O)s1	24168*	0.7	-0.4	-3.7	-1.2	-2.3
c1ccc(OCc2nc3ccccc3[nH]2)cc1	22117*	2.3	-4.6	-1.8	5.6	0.4
Cc1cc(=O)oc2cc(O)cc(O)c12	5129	x	-6.7	-0.9	x	0.3
COc1ccc(N2CCN(C(=O)CSc3nnc(-c4cc5ccccc5cc4O)n3C)CC2)cc1	16210*	4.2	-11.4	-14.6	1.2	17.0
